Assay results reported in PubChem BioAssay (EPA / NIEHS).
Inconclusive results are not listed. Activity calls are given as the source filed them. The calls were made as follows, unless noted: active = hit-call score of the fitted dose curve at least 0.9, where 1 is the maximum; inactive = score below 0.9.

Columns and labels:
[1] = target: Estrogen-related receptor gamma (Homo sapiens) (UniProt P62508); assay: ATG_ERRg_TRANS: Attagene TRANS-FACTORIAL HepG2 Assay for human Estrogen-Related Receptor gamma (ERRg) (AID 2282977; active = hit-call score of the fitted dose curve at least 0.9, where 1 is the maximum;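 also: hits increase reporter signal over DMSO so potencies reflect activators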); conditions: HepG2 Attagene TRANS reporter, ERRg transactivation
Estrogen-related receptor gamma (Homo sapiens), sequence (P62508 whole entry, looked up, the tested form may be a part): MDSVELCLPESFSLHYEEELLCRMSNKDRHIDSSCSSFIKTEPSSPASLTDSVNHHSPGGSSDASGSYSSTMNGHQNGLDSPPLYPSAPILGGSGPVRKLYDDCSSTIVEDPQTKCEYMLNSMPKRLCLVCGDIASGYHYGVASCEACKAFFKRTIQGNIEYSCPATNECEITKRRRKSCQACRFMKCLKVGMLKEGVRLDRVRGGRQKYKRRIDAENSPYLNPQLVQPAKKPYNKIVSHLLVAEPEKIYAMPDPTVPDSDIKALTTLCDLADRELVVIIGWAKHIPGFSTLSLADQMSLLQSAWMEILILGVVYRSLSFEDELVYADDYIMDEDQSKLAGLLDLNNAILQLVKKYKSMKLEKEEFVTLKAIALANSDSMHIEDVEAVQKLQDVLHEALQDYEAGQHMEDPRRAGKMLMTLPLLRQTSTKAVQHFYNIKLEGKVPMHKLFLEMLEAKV
In short: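 HepG2 cells transiently transfected with multiplexed GAL4-UAS reporter units and chimeric NR-Gal4 constructs were exposed to test chemicals for 24 h. Reporter mRNA was measured by RT-PCR, 6-FAM primer extension, HpaI digestion and capillary electrophoresis; gain-of-signal versus DMSO.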

[2] = target: Glucocorticoid receptor (Homo sapiens) (UniProt P04150); assay: ATG_GR_TRANS: Attagene TRANS-FACTORIAL HepG2 Assay for human Glucocorticoid Receptor (GR) (AID 2282978; active = hit-call score of the fitted dose curve at least 0.9, where 1 is the maximum;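 also: activators score as hits since higher reporter transcript over DMSO is fitted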); conditions: HepG2 Attagene TRANS GR reporter, mRNA transcription
Glucocorticoid receptor (Homo sapiens), sequence (P04150 whole entry, looked up, the tested form may be a part): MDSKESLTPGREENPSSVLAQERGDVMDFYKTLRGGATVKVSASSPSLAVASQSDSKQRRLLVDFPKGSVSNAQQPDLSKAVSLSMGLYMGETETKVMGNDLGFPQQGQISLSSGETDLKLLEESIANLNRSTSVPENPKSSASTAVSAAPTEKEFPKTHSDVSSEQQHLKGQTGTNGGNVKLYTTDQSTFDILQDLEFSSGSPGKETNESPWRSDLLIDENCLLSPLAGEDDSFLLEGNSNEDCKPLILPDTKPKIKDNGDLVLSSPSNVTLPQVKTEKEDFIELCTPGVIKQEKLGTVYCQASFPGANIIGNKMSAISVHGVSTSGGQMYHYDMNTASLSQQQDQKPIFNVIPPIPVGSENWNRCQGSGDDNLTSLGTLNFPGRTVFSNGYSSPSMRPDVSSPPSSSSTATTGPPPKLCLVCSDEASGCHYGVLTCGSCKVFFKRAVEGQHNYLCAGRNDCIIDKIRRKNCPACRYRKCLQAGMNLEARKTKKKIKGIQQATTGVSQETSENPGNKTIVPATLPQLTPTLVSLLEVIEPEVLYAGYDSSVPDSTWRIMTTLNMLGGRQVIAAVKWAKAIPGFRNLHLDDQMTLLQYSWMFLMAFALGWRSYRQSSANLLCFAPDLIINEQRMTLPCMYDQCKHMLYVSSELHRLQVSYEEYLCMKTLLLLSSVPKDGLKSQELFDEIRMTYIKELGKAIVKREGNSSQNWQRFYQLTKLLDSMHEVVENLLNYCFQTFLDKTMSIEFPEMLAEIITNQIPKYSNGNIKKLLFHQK
In short: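 Transiently transfected HepG2 cells express chimeric NR-GAL4 proteins acting on GAL4-UAS reporter units. Compounds are applied for 24 h. mRNA induction over DMSO is measured by capillary electrophoresis.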

[3] = ATG_M_06_TRANS: Attagene TRANS-FACTORIAL HepG2 Assay for M06 Transcription Factor (Internal Marker) (AID 2282983; active = hit-call score of the fitted dose curve at least 0.9, where 1 is the maximum); conditions: HepG2 Attagene TRANS M06 internal marker reporter
In short: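 HepG2 cells transiently transfected with multiplexed GAL4-UAS reporter transcription units; after 24 h compound exposure, reporter mRNA measured by RT-PCR, FAM-labelled primer extension, HpaI digestion and capillary electrophoresis. Gain-of-signal fitted versus DMSO baseline; background control readout.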

[4] = target: Nuclear respiratory factor 1 (Homo sapiens) (UniProt Q16656); assay: ATG_NRF1_CIS: Attagene CIS-FACTORIAL HepG2 Assay for human Nuclear Respiratory Factor 1 (NRF1) Orphan Gene (AID 2282987); conditions: HepG2 NRF1 cis-element reporter, Attagene multiplex; actives raise or lower the signal
Nuclear respiratory factor 1 (Homo sapiens), sequence (Q16656 whole entry, looked up): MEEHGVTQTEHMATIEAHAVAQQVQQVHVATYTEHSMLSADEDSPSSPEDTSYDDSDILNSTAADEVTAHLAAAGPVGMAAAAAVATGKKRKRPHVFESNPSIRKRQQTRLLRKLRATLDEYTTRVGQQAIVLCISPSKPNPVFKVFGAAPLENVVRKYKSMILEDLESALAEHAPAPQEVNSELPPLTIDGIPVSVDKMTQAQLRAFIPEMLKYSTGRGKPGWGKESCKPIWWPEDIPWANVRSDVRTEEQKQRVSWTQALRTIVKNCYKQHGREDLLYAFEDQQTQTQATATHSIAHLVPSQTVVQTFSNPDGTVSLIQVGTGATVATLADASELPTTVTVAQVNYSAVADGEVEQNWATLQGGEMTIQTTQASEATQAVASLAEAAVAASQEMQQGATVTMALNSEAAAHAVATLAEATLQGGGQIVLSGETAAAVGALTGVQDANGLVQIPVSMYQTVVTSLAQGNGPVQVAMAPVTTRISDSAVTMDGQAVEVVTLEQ
In short: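 Reporter mRNA induction or loss in HepG2 cells after 24 h dosing; cis-regulated reporter constructs report endogenous transcription-factor activity. Quantified by RT-PCR/capillary electrophoresis fluorescence, DMSO-referenced.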

[5] = ATG_NFI_CIS: Attagene CIS-FACTORIAL HepG2 Assay for human Nuclear Factor I (NFI) (AID 2282989); conditions: HepG2 cis-regulatory reporter, NFI response element transcription; actives raise or lower the signal
In short: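 Reporter transcripts were measured by RT-PCR with fluorescent primer extension and capillary electrophoresis 24 h post-treatment. HepG2 cells carried transiently transfected cis-regulated reporter constructs reporting endogenous factor activity; gain or loss fitted against DMSO baseline.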

[6] = target: Myc proto-oncogene protein (Homo sapiens) (UniProt P01106); assay: ATG_Myc_CIS: Attagene CIS-FACTORIAL HepG2 Assay for human Myelocytomatosis (Myc) Proto-Oncogene Transcription Factor (AID 2282990); conditions: HepG2, Attagene cis-reporter transcription factor activity; actives raise or lower the signal
Myc proto-oncogene protein (Homo sapiens), sequence (P01106 whole entry, looked up): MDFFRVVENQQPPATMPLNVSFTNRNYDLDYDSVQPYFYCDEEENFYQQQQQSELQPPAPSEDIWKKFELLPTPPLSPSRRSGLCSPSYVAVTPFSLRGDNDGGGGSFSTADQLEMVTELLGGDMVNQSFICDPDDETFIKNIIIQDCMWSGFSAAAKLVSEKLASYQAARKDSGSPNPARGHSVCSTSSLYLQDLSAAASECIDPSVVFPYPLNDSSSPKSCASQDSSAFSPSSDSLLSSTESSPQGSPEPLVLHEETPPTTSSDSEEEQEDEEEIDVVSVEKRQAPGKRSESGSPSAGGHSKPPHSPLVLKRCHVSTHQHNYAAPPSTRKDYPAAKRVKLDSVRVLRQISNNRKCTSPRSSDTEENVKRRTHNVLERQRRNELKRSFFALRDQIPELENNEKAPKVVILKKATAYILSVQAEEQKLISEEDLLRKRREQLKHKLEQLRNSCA
In short: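 Multiplexed cis-reporter transcription in HepG2 cells after 24 h chemical treatment. Reporter mRNA measured by RT-PCR and capillary electrophoresis fluorescence; activity fitted bidirectionally against DMSO control.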

[7] = ATG_NF_kB_CIS: Attagene CIS-FACTORIAL HepG2 Assay for human Nuclear Factor Kappa B (NF-kB) (AID 2282991); conditions: HepG2 Attagene cis-factorial NF-kB reporter mRNA; actives raise or lower the signal
In short: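 DMSO served as negative control and baseline for bidirectional curve fitting. Transiently transfected HepG2 cells were dosed for 24 h, then reporter transcripts were measured by RT-PCR with capillary electrophoresis detection.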

[8] = ATG_NRF2_ARE_CIS: Attagene CIS-FACTORIAL HepG2 Assay for human Nuclear Factor Erythroid 2 Related Factor 2 (NFR2) response to Antioxidant Response Elements (ARE) (AID 2282992); conditions: HepG2 Attagene ARE/NRF2 reporter, transcription factor activity; actives raise or lower the signal
In short: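 Multiplexed reporter mRNA profiling in HepG2 after a 24 h chemical exposure. Curves fitted in both directions relative to DMSO negative control.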

[9] = ATG_Oct_MLP_CIS: Attagene CIS-FACTORIAL HepG2 Assay for human Octamer-Binding Transcription Factor (Oct) (AID 2282993); conditions: HepG2 Attagene cis-factorial Oct reporter, mRNA; actives raise or lower the signal
In short: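 Readout is reporter transcript level from RT-PCR with fluorescent primer extension and capillary electrophoresis, fitted in both directions against DMSO. Transfected HepG2 reporter units report endogenous factor activity after 24 h dosing.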

[10] = target: Cellular tumor antigen p53 (Homo sapiens) (UniProt P04637); assay: ATG_p53_CIS: Attagene CIS-FACTORIAL HepG2 Assay for human p53 Transcription Factor (AID 2282994); conditions: HepG2 p53 cis-element reporter, Attagene mRNA; actives raise or lower the signal
Cellular tumor antigen p53 (Homo sapiens), sequence (P04637 whole entry, looked up): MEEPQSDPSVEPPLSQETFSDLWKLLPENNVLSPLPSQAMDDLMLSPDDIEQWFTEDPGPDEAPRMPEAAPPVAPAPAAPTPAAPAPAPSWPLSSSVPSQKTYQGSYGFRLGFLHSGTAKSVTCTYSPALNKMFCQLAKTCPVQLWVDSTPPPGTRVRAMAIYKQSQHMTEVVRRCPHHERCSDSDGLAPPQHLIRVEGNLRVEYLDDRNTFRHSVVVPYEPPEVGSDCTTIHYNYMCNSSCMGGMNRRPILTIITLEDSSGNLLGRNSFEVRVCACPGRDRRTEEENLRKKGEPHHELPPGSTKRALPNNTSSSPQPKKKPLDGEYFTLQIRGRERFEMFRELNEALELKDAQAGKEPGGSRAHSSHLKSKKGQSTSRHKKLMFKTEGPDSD
In short: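 Multiplexed reporter mRNA assay in human HepG2 liver cells; cis-regulated units report endogenous factor activity. Values come from bidirectional curve fitting against DMSO negative control after 24 h treatment.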

[11] = BSK_3C_TissueFactor: BioMAP Diversity Plus: 3C Assay for Tissue Factor Biomarker Activity (AID 2282997); conditions: BioMAP 3C HUVEC, tissue factor biomarker readout; actives raise or lower the signal
In short: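 Primary human umbilical vein endothelial cells in the 3C system were exposed to test chemical for 24 h, then Tissue Factor measured by ELISA. Activity was fitted bidirectionally against DMSO as negative control and baseline.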

[12] = BSK_3C_uPAR: BioMAP Diversity Plus: 3C Assay for Urokinase-type plasminogen activator receptor (uPAR) Biomarker Activity (AID 2282998); conditions: BioMAP 3C HUVEC, uPAR biomarker ELISA; actives raise or lower the signal
In short: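 Cell-surface uPAR on HUVEC (3C system) read by ELISA at 24 h post-treatment, with DMSO as baseline and fitting in both directions. Parallel cultures stained with SRB to flag overt cytotoxicity.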

[13] = BSK_3C_VCAM1: BioMAP Diversity Plus: 3C Assay for Vascular cell adhesion molecule 1 (VCAM1) Biomarker Activity (AID 2282999); conditions: BioMAP 3C HUVEC, VCAM1 ELISA, cytokine-stimulated; actives raise or lower the signal
In short: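 Human umbilical vein endothelial cells were dosed with compound for 24 h, after which cell-surface VCAM-1 was quantified by ELISA. Bidirectional curve fitting used DMSO as negative control and activity baseline.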

[14] = target: Oxysterols receptor LXR-alpha (Homo sapiens) (UniProt Q13133); assay: ATG_LXRa_TRANS: Attagene TRANS-FACTORIAL HepG2 Assay for human Liver X Receptor alpha (LXRa) (AID 2282980; active = hit-call score of the fitted dose curve at least 0.9, where 1 is the maximum); conditions: HepG2 Attagene TRANS reporter, LXRa transactivation
In short: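 HepG2 cells were transiently transfected with multiplexed reporter units driven by chimeric LXRa–GAL4 fusion proteins, then dosed for 24 h. Reporter mRNA was quantified by RT-PCR, fluorescent labelling and capillary electrophoresis; gain of signal fitted against DMSO baseline.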

[15] = target: Transcriptional activator Myb (Homo sapiens) (UniProt P10242); assay: ATG_Myb_CIS: Attagene CIS-FACTORIAL HepG2 Assay for human Myeloblastosis (Myb) Proto-Oncogene Transcription Factor (AID 2282986); conditions: HepG2 Attagene CIS-FACTORIAL Myb reporter transcription; actives raise or lower the signal
Transcriptional activator Myb (Homo sapiens), sequence (P10242 whole entry, looked up): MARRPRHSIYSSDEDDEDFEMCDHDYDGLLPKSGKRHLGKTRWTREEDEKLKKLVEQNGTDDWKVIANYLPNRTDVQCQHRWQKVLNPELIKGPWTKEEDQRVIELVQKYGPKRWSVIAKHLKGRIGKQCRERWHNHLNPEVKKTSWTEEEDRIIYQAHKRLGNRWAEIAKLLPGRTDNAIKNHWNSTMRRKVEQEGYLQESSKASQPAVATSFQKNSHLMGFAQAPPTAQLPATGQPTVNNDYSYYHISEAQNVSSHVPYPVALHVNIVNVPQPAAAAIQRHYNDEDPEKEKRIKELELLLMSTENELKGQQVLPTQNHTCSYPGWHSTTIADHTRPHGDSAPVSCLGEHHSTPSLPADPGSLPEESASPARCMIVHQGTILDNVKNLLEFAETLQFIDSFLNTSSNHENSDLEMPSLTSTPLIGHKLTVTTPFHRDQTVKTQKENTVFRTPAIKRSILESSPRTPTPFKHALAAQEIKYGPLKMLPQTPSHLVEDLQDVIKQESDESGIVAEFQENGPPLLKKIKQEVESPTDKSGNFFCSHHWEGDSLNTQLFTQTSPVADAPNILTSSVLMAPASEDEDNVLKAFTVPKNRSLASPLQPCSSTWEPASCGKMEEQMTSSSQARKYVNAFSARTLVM
In short: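 Using HepG2 liver cells bearing transiently transfected cis-promoter reporter constructs, the assay measures induction or loss of reporter mRNA after 24 hours of dosing. Detection used fluorescently labeled RT-PCR products separated by capillary electrophoresis.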

[16] = target: Hepatocyte nuclear factor 4-alpha (Homo sapiens) (UniProt P41235); assay: ATG_HNF4a_TRANS: Attagene TRANS-FACTORIAL HepG2 Assay for human Hepatocyte Nuclear Factor 4 alpha (HNF4a) (AID 2282982; active = hit-call score of the fitted dose curve at least 0.9, where 1 is the maximum); conditions: HepG2 HNF4a transactivation reporter, mRNA readout
Hepatocyte nuclear factor 4-alpha (Homo sapiens), sequence (P41235 whole entry, looked up, the tested form may be a part): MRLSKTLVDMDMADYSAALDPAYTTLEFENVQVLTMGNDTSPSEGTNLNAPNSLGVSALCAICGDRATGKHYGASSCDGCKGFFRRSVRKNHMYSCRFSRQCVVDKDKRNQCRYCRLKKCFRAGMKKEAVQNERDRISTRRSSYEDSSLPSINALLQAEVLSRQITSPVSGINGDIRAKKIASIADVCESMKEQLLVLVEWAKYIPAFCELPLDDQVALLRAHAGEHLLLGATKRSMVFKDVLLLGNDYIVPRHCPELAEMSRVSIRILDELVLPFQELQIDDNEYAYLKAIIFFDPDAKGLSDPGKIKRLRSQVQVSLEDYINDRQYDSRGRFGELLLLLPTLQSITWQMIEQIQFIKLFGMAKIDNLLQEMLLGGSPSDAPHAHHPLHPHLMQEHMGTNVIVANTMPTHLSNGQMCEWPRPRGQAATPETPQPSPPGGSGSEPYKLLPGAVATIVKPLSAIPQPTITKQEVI
In short: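 HepG2 cells transiently transfected with multiplexed GAL4-UAS reporter units responsive to chimeric NR-GAL4 proteins; compound exposure 24 h. Reporter mRNA quantified by RT-PCR, 6-FAM labelling, HpaI digestion and capillary electrophoresis; gain of signal versus DMSO baseline.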

[17] = ATG_M_32_TRANS: Attagene TRANS-FACTORIAL HepG2 Assay for M32 Transcription Factor (Internal Marker) (AID 2282984; active = hit-call score of the fitted dose curve at least 0.9, where 1 is the maximum); conditions: HepG2 Attagene TRANS M32 internal marker reporter
In short: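 HepG2 cells transiently transfected with multiple GAL4-UAS reporter transcription units, dosed for 24 hours; reporter mRNA quantified by RT-PCR, 6-FAM primer extension, HpaI digestion and capillary electrophoresis. Gain-of-signal fitted versus DMSO baseline; internal background-control marker.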

[18] = target: Nuclear receptor subfamily 4 group A member 2 (Homo sapiens) (UniProt P43354); assay: ATG_NURR1_TRANS: Attagene TRANS-FACTORIAL HepG2 Assay for human Nuclear Receptor Related Protein 1 (NURR1) (AID 2282985; active = hit-call score of the fitted dose curve at least 0.9, where 1 is the maximum); conditions: HepG2 Attagene TRANS reporter, mRNA readout
Nuclear receptor subfamily 4 group A member 2 (Homo sapiens), sequence (P43354 whole entry, looked up, the tested form may be a part): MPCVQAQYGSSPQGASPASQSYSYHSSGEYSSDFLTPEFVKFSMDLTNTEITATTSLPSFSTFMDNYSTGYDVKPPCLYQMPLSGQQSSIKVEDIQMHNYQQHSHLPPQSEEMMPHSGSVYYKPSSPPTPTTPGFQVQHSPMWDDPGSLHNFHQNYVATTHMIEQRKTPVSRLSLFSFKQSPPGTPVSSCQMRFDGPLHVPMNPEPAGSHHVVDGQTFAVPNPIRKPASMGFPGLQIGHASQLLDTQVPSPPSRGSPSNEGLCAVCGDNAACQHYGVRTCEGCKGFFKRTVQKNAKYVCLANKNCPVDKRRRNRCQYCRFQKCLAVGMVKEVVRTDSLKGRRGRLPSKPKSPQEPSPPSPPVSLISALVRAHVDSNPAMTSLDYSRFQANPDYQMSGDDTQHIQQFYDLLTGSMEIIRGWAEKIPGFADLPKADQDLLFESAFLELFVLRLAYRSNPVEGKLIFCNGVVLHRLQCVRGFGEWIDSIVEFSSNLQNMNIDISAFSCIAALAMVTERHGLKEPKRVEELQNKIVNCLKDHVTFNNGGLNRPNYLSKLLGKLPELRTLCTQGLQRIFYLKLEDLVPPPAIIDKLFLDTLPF
In short: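 HepG2 cells transiently transfected with GAL4-UAS reporter units and chimeric NR-Gal4 constructs; chemical exposure 24 h. Reporter mRNA quantified by RT-PCR, fluorescent labelling and capillary electrophoresis; gain of signal fitted relative to DMSO baseline.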

[19] = target: Bile acid receptor (Homo sapiens) (UniProt Q96RI1); assay: ATG_FXR_TRANS: Attagene TRANS-FACTORIAL HepG2 Assay for Farnesoid X Receptor (FXR) (AID 2282979; active = hit-call score of the fitted dose curve at least 0.9, where 1 is the maximum;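 also: hits raise reporter mRNA above DMSO so AC50 marks FXR activation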); conditions: HepG2 Attagene TRANS FXR-GAL4 reporter transcription
In short: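 HepG2 cells transiently transfected with reporter constructs in which a chimeric FXR-GAL4 protein drives a GAL4-UAS reporter; 24 h compound exposure. Reporter mRNA measured by RT-PCR, FAM labelling, HpaI digestion and capillary electrophoresis; gain-of-signal versus DMSO.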

[20] = target: Oxysterols receptor LXR-beta (Homo sapiens) (UniProt P55055); assay: ATG_LXRb_TRANS: Attagene TRANS-FACTORIAL HepG2 Assay for human Liver X Receptor beta (LXRb) (AID 2282981; active = hit-call score of the fitted dose curve at least 0.9, where 1 is the maximum); conditions: HepG2 Attagene TRANS GAL4-LXRb reporter, mRNA
Oxysterols receptor LXR-beta (Homo sapiens), sequence (P55055 whole entry, looked up, the tested form may be a part): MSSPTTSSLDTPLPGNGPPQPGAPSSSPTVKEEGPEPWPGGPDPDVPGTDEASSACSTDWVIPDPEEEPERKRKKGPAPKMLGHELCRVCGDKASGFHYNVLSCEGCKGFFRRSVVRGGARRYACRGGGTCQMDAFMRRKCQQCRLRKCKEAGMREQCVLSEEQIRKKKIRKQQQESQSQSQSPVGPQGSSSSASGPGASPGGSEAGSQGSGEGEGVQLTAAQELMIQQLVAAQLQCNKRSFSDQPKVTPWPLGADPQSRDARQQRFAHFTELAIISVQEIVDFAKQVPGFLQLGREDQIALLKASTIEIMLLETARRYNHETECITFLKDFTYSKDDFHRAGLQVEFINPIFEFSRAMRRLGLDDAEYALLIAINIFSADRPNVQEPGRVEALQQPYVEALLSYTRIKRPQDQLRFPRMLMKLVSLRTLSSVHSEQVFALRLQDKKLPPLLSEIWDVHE
In short: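 HepG2 cells transiently transfected with multiple reporter transcription units carrying chimeric NR-Gal4 proteins acting on GAL4-UAS reporters; compound exposure 24 h. Reporter mRNA quantified by RT-PCR, 6-FAM labelling, HpaI digestion and capillary electrophoresis; gain of signal versus DMSO.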

Measured: AC50

CCCC(C)C(=O)OCC (configuration not stated)
not listed: [14] | [15] | [16] | [17] | [18] | [19] | [20]
inactive: all other assays above

CCC(=O)C1CC(C(C)C)CC=C1C (configuration not stated)
active: [8] 40.1 µM
inactive: [1] | [2] | [14] | [3] | [15] | [4] | [5] | [6] | [7] | [9]

C=C(C)C(=O)OCCCCCCCCCCCC
not listed: [3] | [14] | [19] | [20]
inactive: all other assays above

CN(C)c1ccc2nc3ccc(=[N+](C)C)cc-3sc2c1
active: [4] 15 µM | [8] 2.2 µM
not listed: [2] | [7] | [11] | [12] | [13] | [17]
inactive: all other assays above

Cc1c(O)cccc1O
not listed: [2] | [3] | [10] | [14] | [17]
inactive: all other assays above

CCCCC(CC)COC(=O)/C=C/c1ccc(OC)cc1 (configuration not stated)
not listed: [11] | [12] | [13] | [19] | [20]
inactive: all other assays above

[Cl][Sc]([Cl])[Cl]
not listed: [3] | [11] | [12] | [13] | [14] | [17] | [18] | [19]
inactive: all other assays above

CO[Si](C)(C)OC
active: [15] 151 µM | [6] 158 µM
not listed: [11] | [12] | [13] | [14] | [18] | [19] | [20]
inactive: all other assays above

c1ccc2cnccc2c1
not listed: [11] | [12] | [13] | [14] | [17] | [18] | [19]
inactive: all other assays above
